The panel holds about 83,000 compounds, 20% with a hit somewhere; the sample as a whole holds those more often.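 Single-concentration screen, 48 h exposure, 96-well plates. Endpoint: percent growth. Below 10 = active.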 Unmarked numbers belong to inactive results. Calls of active or inactive are those of the source.
Key:
Test in all cases: NCI-60 one-dose screen, 48 h (100 = growth as untreated, 0 = no growth, -100 = all killed)
Settings in all cases: 10 µM unless noted
[1] = system: DU-145 prostate
[2] = system: K-562 leukemia
[3] = system: MALME-3M melanoma
[4] = system: MDA-MB-231 breast
[5] = system: RXF 393 renal
[6] = system: SF-268 CNS
[7] = system: SF-295 CNS
[8] = system: SF-539 CNS
[9] = system: UACC-257 melanoma
[10] = system: M14 melanoma

Structure (SMILES) | growth [1] | growth [2] | growth [3] | growth [4] | growth [5] | growth [6] | growth [7] | growth [8] | growth [9] | growth [10]
Cc1ccc(-[n+]2c3cc(N)c(C)cc3nc3cc(C)c(Nc4ccccc4)cc32)cc1 | -79.3% (active) | -22.7% (active) | -58% (active) | -70% (active) | -98.7% (active) | -88.6% (active) | -39.2% (active) | -77% (active) | -48.8% (active) | -93.3% (active)
Cc1c(N)ccc(-c2ccc(N)c(C)c2S(=O)(=O)O)c1S(=O)(=O)O | 111% | 101% | 127% | 109% | 118% | 109% | 117% | 126% | 115% | 108%
Cc1cccc(Cl)c1NC(=O)c1cnc(Nc2cc(N3CCOCC3)cc(S(C)(=O)=O)c2)s1 | -41.1% (active) | 6.1% (active) | 42.2% | 9.71% (active) | -34.8% (active) | 25.4% | 53.8% | 2.23% (active) | 43.2% | 42.4%
O=C1CCC(=O)CC1 | 110% | 96.7% | 110% | 105% | 113% | 98.8% | 101% | 95.3% | 89.4% | 98.1%
CC(C)[C@@H]1CC[C@@H]2[C@@H]1[C@H](OC(=O)/C=C/c1ccccc1)[C@]1(C(C)C)C[C@@H](OC(=O)CO)[C@@]2(C)O1 | 86% | 78.3% | 80.3% | 77.7% | 23.4% | 56.8% | 92.2% | 97.1% | 84.1% | 95.8%
NC1=Nc2cc(OCCCN3Cc4ccccc4C3)c(OCC3CC3)cc2C12CCCC2 | 78.6% | -8.16% (active) | -58.3% (active) | 36.2% | 60.6% | 74.1% | 64.6% | 49.2% | -47.2% (active) | -70.2% (active)
CCc1cnn2c(NCc3ccc[n+]([O-])c3)cc(N3CCCC[C@H]3CCO)nc12 | 5.68% (active) | 1.85% (active) | -46.3% (active) | 2.67% (active) | -64.6% (active) | 3.65% (active) | 3.11% (active) | -48.1% (active) | -42.4% (active) | -42.5% (active)

— PubChem BioAssay (NCI)
